# Assay results: ChEMBL document CHEMBL2218924, “A broad activity screen in support of a chemogenomic map for kinase signalling research and drug discovery” (Biochem J, 2013); call rule not given here
# Key:
# [1] = target: T1, Ephrin type-A receptor 3 (Homo sapiens) (UniProt P29320); settings: at 10 µM
# T1 sequence (whole entry): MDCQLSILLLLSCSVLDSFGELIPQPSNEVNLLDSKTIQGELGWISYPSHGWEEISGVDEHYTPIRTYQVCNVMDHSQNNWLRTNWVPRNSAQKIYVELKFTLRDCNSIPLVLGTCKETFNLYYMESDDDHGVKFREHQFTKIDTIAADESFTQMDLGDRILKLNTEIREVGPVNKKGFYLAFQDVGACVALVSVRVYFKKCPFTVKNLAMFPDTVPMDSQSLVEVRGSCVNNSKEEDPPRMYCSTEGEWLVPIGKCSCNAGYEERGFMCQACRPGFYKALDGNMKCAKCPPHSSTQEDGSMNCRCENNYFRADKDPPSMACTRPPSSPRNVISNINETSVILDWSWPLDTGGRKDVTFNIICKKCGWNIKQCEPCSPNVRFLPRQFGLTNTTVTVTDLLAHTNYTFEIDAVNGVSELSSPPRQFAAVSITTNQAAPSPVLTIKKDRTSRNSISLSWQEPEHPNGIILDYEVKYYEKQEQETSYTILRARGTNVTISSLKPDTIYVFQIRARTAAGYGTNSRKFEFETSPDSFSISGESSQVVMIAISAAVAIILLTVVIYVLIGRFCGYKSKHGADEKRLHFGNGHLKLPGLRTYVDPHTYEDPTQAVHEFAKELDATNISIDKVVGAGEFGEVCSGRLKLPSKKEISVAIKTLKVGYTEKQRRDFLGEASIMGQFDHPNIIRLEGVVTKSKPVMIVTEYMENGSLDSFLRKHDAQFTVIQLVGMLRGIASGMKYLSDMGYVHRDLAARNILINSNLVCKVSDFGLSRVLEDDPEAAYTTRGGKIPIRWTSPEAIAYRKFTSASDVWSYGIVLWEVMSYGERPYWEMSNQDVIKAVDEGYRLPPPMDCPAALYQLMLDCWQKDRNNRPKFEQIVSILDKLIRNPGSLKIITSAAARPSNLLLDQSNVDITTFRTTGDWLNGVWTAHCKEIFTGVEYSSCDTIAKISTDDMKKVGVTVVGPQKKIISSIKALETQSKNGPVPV
# [2] = target: Ephrin type-A receptor 4 (Homo sapiens) (UniProt P54764); settings: at 1 µM
# Sequence of Ephrin type-A receptor 4 (Homo sapiens) (P54764 whole entry): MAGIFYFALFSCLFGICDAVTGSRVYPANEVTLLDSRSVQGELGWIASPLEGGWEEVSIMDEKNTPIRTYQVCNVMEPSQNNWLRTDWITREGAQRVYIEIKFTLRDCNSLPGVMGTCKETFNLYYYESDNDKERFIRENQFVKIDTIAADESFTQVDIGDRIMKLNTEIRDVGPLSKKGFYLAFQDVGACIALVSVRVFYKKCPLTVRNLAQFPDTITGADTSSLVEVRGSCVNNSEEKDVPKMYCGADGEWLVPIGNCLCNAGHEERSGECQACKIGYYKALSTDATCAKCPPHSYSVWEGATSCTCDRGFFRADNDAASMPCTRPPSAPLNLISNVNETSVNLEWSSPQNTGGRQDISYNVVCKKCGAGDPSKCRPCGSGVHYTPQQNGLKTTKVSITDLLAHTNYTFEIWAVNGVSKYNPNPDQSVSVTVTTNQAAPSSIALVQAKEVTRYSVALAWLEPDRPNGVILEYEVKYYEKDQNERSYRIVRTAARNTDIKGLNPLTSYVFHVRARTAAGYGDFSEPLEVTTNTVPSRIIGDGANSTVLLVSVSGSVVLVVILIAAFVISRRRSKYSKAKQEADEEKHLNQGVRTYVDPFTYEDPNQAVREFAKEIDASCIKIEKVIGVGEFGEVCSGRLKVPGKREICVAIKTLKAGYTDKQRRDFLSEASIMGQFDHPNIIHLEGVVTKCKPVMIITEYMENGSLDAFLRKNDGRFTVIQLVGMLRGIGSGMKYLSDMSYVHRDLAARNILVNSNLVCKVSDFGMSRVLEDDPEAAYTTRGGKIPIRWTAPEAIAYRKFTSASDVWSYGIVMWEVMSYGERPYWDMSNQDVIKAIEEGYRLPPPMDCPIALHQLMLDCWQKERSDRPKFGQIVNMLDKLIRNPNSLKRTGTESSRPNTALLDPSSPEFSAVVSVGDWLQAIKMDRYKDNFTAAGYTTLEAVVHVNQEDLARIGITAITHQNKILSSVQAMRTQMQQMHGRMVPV
# [3] = target: Ephrin type-A receptor 4 (Homo sapiens) (UniProt P54764); settings: at 10 µM
# [4] = target: Ephrin type-A receptor 7 (Homo sapiens) (UniProt Q15375); settings: at 10 µM
# Sequence of Ephrin type-A receptor 7 (Homo sapiens) (Q15375 28-998 limits assumed): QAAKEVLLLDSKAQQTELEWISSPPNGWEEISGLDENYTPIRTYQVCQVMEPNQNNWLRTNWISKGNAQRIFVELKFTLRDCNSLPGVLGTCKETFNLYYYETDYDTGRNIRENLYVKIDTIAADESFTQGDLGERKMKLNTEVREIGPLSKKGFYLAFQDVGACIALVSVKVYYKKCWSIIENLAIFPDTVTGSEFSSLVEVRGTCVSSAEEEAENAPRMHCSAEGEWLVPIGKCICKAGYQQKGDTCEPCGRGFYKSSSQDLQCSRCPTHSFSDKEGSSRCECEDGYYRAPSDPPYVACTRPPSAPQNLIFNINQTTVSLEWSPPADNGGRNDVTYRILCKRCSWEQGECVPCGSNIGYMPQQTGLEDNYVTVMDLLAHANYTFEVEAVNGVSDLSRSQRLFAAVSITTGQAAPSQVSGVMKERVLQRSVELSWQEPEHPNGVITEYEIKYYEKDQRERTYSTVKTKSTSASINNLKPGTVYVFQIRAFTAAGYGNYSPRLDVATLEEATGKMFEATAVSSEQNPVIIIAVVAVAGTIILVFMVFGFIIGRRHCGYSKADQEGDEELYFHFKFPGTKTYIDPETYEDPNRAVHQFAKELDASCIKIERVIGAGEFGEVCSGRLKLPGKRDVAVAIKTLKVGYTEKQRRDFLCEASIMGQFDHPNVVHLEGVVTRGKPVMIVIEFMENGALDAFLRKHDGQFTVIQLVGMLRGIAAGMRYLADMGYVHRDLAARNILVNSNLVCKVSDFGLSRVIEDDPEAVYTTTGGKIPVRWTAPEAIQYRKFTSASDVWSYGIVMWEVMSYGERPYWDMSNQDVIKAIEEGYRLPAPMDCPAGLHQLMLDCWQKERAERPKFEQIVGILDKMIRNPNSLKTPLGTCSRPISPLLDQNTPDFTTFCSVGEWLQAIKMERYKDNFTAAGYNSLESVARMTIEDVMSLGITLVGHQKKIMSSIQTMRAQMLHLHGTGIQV
# [5] = target: T2, Ephrin type-A receptor 8 (Homo sapiens) (UniProt P29322); settings: at 1 µM
# T2 sequence (whole entry): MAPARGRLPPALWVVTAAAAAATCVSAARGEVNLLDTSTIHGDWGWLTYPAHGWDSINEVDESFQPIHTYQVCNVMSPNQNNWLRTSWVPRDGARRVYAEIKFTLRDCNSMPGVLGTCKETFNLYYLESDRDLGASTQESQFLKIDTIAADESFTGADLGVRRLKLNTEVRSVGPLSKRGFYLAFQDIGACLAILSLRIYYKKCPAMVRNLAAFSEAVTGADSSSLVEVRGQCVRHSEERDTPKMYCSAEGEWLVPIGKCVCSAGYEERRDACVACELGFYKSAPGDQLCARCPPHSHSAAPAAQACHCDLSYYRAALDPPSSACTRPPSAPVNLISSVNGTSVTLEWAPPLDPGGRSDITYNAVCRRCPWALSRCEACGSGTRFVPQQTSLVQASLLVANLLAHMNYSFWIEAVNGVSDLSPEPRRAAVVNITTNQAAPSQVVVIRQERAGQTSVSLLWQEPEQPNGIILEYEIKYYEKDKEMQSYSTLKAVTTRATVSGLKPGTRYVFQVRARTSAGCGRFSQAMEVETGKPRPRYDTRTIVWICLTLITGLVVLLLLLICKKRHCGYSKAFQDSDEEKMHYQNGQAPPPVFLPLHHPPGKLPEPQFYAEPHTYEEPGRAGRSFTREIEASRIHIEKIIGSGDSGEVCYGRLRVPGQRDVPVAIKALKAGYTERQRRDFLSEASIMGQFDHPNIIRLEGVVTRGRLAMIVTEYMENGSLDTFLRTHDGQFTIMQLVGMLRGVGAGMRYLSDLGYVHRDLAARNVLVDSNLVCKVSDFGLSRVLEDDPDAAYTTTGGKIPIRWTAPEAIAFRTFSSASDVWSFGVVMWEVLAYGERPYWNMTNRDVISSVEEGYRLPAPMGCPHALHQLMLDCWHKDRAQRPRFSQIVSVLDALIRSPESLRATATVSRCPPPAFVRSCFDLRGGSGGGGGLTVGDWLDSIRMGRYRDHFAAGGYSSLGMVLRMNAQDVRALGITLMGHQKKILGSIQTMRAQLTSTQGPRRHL
# [6] = target: T2, Ephrin type-A receptor 8 (Homo sapiens); settings: at 10 µM
# [7] = target: T3, Ephrin type-B receptor 1 (Homo sapiens) (UniProt P54762); settings: at 1 µM
# T3 sequence (whole entry): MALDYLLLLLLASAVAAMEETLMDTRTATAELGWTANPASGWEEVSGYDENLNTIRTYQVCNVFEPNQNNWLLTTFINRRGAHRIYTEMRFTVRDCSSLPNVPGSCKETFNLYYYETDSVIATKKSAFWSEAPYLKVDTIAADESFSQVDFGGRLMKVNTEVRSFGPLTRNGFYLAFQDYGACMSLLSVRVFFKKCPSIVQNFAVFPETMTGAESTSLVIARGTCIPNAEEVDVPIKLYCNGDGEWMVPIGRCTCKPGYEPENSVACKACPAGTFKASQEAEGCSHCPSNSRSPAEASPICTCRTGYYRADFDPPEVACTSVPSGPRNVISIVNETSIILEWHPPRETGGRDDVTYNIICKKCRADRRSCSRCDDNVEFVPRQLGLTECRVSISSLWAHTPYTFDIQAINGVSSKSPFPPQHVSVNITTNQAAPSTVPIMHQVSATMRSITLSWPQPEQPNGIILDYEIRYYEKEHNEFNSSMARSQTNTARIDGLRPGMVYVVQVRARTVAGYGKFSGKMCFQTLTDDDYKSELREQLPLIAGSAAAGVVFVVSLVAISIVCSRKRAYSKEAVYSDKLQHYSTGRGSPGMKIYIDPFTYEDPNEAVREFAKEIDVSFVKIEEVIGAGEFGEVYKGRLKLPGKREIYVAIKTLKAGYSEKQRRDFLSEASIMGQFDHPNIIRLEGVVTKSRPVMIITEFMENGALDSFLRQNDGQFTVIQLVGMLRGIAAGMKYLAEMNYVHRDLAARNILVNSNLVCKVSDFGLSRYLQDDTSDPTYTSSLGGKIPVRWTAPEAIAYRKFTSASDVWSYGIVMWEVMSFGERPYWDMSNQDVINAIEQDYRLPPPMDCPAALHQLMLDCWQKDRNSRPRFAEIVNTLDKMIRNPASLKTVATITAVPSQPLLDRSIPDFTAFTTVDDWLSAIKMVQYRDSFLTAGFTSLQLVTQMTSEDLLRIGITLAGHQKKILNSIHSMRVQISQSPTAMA
# [8] = target: T3, Ephrin type-B receptor 1 (Homo sapiens); settings: at 10 µM
# [9] = target: T4, Ephrin type-B receptor 2 (Homo sapiens) (UniProt P29323); settings: at 1 µM
# T4 sequence (whole entry): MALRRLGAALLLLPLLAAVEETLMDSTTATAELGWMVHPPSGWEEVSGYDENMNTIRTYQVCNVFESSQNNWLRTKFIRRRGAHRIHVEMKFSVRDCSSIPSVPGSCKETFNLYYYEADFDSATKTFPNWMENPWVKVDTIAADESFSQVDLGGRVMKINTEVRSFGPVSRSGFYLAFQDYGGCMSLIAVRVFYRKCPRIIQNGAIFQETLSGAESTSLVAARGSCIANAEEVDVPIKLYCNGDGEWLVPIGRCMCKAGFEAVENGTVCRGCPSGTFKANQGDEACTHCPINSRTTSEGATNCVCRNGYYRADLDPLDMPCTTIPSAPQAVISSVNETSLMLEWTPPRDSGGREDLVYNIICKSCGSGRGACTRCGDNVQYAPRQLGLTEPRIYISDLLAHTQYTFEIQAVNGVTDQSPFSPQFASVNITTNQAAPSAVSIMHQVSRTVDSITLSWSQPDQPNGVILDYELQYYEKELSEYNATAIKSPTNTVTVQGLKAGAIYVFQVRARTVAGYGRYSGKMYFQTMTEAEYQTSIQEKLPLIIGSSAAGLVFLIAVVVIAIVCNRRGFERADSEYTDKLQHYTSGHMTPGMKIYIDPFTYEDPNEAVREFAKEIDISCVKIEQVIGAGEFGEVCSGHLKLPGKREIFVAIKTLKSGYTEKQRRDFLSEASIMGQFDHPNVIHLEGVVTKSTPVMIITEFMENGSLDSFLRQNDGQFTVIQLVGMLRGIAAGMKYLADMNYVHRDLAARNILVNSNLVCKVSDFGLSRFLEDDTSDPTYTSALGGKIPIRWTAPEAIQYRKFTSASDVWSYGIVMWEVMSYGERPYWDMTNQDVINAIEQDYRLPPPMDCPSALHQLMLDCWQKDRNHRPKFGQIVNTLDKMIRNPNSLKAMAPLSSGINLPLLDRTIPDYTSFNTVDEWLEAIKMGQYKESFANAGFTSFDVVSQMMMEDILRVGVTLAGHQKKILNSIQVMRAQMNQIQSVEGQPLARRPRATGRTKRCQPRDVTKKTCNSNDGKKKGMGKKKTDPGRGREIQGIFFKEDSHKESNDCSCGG
# [10] = target: T5, Ephrin type-B receptor 3 (Homo sapiens) (UniProt P54753); settings: at 1 µM
# T5 sequence (whole entry): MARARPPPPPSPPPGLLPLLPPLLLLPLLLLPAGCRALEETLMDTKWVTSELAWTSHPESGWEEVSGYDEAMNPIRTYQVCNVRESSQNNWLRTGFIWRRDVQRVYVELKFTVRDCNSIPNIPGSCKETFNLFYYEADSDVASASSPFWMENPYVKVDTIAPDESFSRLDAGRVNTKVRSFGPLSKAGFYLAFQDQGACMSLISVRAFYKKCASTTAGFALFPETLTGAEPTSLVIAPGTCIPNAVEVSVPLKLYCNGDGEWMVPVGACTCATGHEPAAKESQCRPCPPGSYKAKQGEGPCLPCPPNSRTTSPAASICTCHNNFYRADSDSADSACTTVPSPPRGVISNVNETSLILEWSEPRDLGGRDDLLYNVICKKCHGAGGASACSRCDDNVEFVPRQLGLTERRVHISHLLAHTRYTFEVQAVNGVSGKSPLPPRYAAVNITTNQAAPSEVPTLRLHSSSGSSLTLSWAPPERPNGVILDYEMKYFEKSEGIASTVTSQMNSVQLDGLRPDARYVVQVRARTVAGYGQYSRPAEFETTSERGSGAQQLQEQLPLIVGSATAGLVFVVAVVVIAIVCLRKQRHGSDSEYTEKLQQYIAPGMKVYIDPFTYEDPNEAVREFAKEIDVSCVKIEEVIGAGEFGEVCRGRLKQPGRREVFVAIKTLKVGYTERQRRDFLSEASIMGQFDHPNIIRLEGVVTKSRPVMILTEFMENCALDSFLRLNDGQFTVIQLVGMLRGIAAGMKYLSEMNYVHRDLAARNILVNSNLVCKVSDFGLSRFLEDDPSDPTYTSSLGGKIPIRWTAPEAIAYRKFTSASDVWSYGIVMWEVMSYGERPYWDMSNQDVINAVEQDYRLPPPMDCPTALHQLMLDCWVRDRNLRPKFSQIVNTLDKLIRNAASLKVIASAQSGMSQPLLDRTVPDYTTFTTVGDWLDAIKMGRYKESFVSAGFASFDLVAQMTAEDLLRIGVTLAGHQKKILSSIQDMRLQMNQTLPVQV
# [11] = target: T5, Ephrin type-B receptor 3 (Homo sapiens); settings: at 10 µM
# [12] = target: Receptor tyrosine-protein kinase erbB-4 (Homo sapiens) (UniProt Q15303); settings: at 1 µM
# Sequence of Receptor tyrosine-protein kinase erbB-4 (Homo sapiens) (Q15303 whole entry): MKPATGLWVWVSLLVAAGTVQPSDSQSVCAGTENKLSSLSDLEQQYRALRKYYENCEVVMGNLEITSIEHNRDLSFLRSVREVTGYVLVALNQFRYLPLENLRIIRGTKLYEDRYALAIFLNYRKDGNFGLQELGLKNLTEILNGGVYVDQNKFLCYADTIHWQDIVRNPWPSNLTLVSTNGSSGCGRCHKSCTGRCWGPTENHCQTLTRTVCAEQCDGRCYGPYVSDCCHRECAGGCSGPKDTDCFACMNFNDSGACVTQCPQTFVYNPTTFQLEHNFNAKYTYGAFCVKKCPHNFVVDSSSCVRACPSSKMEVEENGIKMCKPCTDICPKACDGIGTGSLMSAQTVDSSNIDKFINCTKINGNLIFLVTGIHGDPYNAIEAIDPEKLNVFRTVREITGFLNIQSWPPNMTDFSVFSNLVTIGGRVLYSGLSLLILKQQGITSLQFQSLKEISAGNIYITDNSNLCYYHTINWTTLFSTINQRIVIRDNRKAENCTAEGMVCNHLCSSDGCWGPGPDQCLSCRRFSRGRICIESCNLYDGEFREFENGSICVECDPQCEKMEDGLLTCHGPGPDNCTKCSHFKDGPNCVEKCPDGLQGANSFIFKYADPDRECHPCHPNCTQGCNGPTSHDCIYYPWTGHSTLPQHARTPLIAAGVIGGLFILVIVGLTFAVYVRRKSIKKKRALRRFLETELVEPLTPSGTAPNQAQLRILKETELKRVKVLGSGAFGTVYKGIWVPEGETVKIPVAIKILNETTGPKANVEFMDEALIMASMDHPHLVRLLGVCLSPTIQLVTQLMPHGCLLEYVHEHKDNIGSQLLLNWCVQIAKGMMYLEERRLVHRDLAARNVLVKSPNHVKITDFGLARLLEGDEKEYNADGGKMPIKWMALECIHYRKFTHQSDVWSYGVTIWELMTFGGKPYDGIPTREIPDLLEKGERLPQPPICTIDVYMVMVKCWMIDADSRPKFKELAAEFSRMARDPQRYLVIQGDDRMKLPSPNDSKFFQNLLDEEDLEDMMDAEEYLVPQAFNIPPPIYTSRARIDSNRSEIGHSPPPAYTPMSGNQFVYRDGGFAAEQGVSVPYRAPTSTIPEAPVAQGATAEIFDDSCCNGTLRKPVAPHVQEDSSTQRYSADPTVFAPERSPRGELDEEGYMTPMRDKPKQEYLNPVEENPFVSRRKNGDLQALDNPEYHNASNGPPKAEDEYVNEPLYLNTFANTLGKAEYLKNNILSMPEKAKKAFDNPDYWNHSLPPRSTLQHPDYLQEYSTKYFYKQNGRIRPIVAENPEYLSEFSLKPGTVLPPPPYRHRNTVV
# [13] = target: Receptor tyrosine-protein kinase erbB-4 (Homo sapiens) (UniProt Q15303); settings: at 10 µM
smiles,measurement,setting,value
COc1ccc2c(c1)c(C1=C(c3c[nH]c4ccccc34)C(=O)NC1=O)cn2CCCN(C)C,residual activity,[1],60%
same,residual activity,[2],115%
same,residual activity,[3],73%
same,residual activity,[4],44%
same,residual activity,[5],100%
same,residual activity,[6],96%
same,residual activity,[7],80%
same,residual activity,[8],53%
same,residual activity,[9],109%
same,residual activity,[10],111% (inactive)
same,residual activity,[11],124%
same,residual activity,[12],75%
same,residual activity,[13],53%
